Data taken from PubChem BioAssay.

System: Human papillomavirus type 1a protein E7 (residues 44-93)
Test: small molecules binding HPV E7 44-93 – biochemical, small-molecule microarray, residues 44-93, 635 nm fluorescence, primary screen (AID 1108);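 further: E7 fragment applied at 1 µg/mL in TBST for 1 h at 4 C; score combines spot fluorescence with its signal to noise ratio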
Settings: fluorescence 635 nm, higher = more signal

| SMILES | composite z-score |
| --- | --- |
| Cc1nc2cc(Br)ccc2c(=O)n1Cc1cccc(O)c1 | 0.804 |
| C=C[C@@H](C)[C@H](O)c1ccc(OCCO)cc1 | -0.355 |
| C=CCN1C(=O)[C@]2(O[C@H](CCO)[C@@H]([Si](C)(C)c3ccc(OC)cc3)[C@@H]2C)c2cc(NC(=O)c3ccc(OC)cc3)ccc21 | 1.12 |
| CCOC(=O)C[C@H]1[C@H](OC(=O)c2cc3ccccc3oc2=O)[C@@H](NC(=O)c2ccc3ccccc3c2)c2cc(OCCCO)ccc2N1C(=O)Cc1ccc(OC)cc1 | 1.16 |
| COc1ccc(C#Cc2ccc3c(c2)[C@]2(C(=O)N3)[C@H](c3ccc(OCCO)cc3)N3[C@H](c4ccccc4)[C@H](c4ccccc4)OC(=O)[C@H]3[C@@H]2C(=O)N2CCc3cc(OC)c(OC)cc3C2)cc1 | 1.33 |
| COC(=O)c1c2oc(c1C(=O)OC)C(=O)N1CCC[C@H]1Cn1nncc1CN(Cc1ccccc1)C(=O)N[C@H](CO)CC2 | 0.289 |
| COC(=O)C(CC#Cc1ccc2c(c1)[C@]1(C(=O)N2)[C@H](c2ccc(O)cc2)N2[C@H](c3ccccc3)[C@H](c3ccccc3)OC(=O)[C@H]2[C@@H]1C(=O)N1CCCCCCC1)C(=O)OC | 1.36 |
| C=C[C@H](C)[C@H](OC(=O)Nc1ccc(OC)cc1)c1ccc(OCCO)cc1 | -0.562 |
| [N-]=[N+]=NC[C@H](Cc1ccccc1)NC(=O)c1ccccc1 | -0.778 |
| COc1ccc([Si](C)(C)[C@H]2[C@H](CC(=O)N3Cc4ccccc4C[C@H]3CO)O[C@@]3(C(=O)N(Cc4ccc(N5C(=O)c6cccc7cccc5c67)cc4)c4ccccc43)[C@@H]2C)cc1 | 1.3 |
| COc1ccc([Si](C)(C)[C@H]2[C@H](CC(=O)N3CCC[C@H]3CO)O[C@@]3(C(=O)N(Cc4ccc(N5CCC5=O)cc4)c4ccccc43)[C@@H]2C)cc1 | 1.13 |
| C=CCNC(=O)[C@H]1[C@@H]2C(=O)O[C@@H](c3ccccc3)[C@@H](c3ccccc3)N2[C@@H](c2ccc(OCCO)cc2)[C@]12C(=O)Nc1ccc(C#CCNC(N)=O)cc12 | 0.0863 |
| C=CCC(OC(C)=O)[C@@H]1[C@@H](N(Cc2cccc3ccccc23)C(=O)Cc2ccc(F)cc2)c2cc(OCCCO)ccc2N1C(=O)c1ccc(-c2ccccc2)cc1 (stereo partly specified) | -0.658 |
| CC1CC/C=C\[C@H]2OC34C=CCN(CCN5CCOCC5)C(=O)[C@H]3N(C(C)CO)C(=O)[C@@H]4C2C(=O)O1 (stereo partly specified) | 0.523 |
| C=CCN1C(=O)[C@]2(O[C@H](CCO)[C@@H]([Si](C)(C)c3ccc(OC)cc3)[C@@H]2C)c2cc(N3C(=O)COc4ccccc43)ccc21 | 1.32 |
| CN(C)C(=O)[C@]1(CCS(=O)(=O)c2ccccc2)N=C(c2ccc(OCCCO)cc2)O[C@@H]1c1ccccc1 | 1.44 |
| Cc1ccccc1C(O)C1C=CC2C(=O)NC(=O)C2N1Nc1ccc(Cl)cc1Cl (stereo unspecified) | -0.198 |
| O=C1c2ccccc2[C@](Cc2ccccc2I)(C(=O)NC2CC2)[C@H](c2ccc(CO)cc2)N1Cc1ccccc1C(F)(F)F | 1.45 |

| SMILES | composite z-score |
| --- | --- |
| Cc1ccc(C(C)CC(O)C2C=CC3C(=O)N(c4ccccc4)C(=O)C3N2Nc2ccc(C#N)cc2)o1 (stereo unspecified) | 1.42 |
| COc1ccc([Si](C)(C)[C@H]2[C@H](CCO)O[C@@]3(C(=O)N(Cc4ccccc4)c4ccc(N5C(=O)c6ccccc6Oc6ccccc65)cc43)[C@@H]2C)cc1 | 0.647 |
| COCCOC(=O)N1C(=O)[C@@]2(c3cc(C#CC4=CCCCC4)ccc31)[C@H](C(=O)N1CCCCCCC1)[C@H]1C(=O)O[C@H](c3ccccc3)[C@H](c3ccccc3)N1[C@@H]2c1ccc(OCCO)cc1 | 1.18 |
| CC(C)[C@H]1NC(=O)[C@@]23C(=O)N[C@@H](Cc4ccccc4)C2[C@H](C)[C@@]2(C)O[C@H]2C3/C=C/C/C=C\CNC(=O)[C@H](Cc2ccccc2)NC1=O (stereo partly specified) | 1.33 |
| CC(C)=CCCC(C)=CC(O)C1C=CC2C(=O)N(c3ccccc3)C(=O)C2N1Nc1ccccc1F (stereo unspecified) | 0.961 |
| CC(C)C[C@@H]1NC(=O)CNC(=O)[C@@]23C(=O)N[C@@H](Cc4ccccc4)C2[C@H](C)[C@@]2(C)O[C@H]2C3/C=C/C/C=C\CNC1=O (stereo partly specified) | 1.39 |
| COC(=O)[C@@]1(Cc2ccc(F)cc2)[C@H]2c3cc(C(=O)N(C)C)n(Cc4ccc(O)c(OC)c4)c3C[C@H]2CN1C(=O)c1ccccc1 | 0.347 |
| C=C(COC)C(=O)CC[C@@H](OC(=O)c1cccnc1)c1ccccc1OCCO | -1.05 |
| CN(C)CCCNC(=O)[C@@H]1c2ccccc2C(=O)N(C2CCCCC2)[C@H]1c1ccc(CO)cc1 | 1.44 |
| COc1cc(NN2C(C(O)c3ccc(I)cc3)C=CC3C(=O)N(c4ccccc4)C(=O)C32)cc(OC)c1OC (stereo unspecified) | 1.46 |
| Cc1ccc([C@H]2C(C(=O)O)=C[C@@H](C(C)(C)C)N2S(=O)(=O)c2ccc(C)cc2)cc1 | 1.41 |
| CC(C)OC(=O)CC(=O)CC(O)c1ccc([N+](=O)[O-])cc1 (stereo unspecified) | 1.13 |
| NC(=O)N1C(=O)C2C(C1=O)C1C=C(CCCO)C2C(C2CC2)N1Cc1cccc(OC(F)(F)F)c1 (stereo unspecified) | 0.504 |
| CC(CO)N1C(=O)[C@@H]2[C@H]3C(=O)OCC=C[C@H]3OC23C=CCN(c2ccc(Cl)cc2)C(=O)[C@@H]13 (stereo partly specified) | -0.716 |
| NC(=O)[C@@H]1[C@H]2C(=O)O[C@H](c3ccccc3)[C@H](c3ccccc3)N2[C@H](c2ccc(OCCO)cc2)[C@@]12C(=O)Nc1ccc(C#CCCO)cc12 | -1.04 |
| CCOC(=O)C[C@H]1[C@H](OC(=O)c2ccc(C(=O)c3ccccc3)cc2)[C@@H](NC(=O)CC(C)C)c2cc(OCCCO)ccc2N1C(=O)Cc1ccc(OC)cc1 | 1.1 |
| COCCCNC(=O)[C@@]1(c2ccc([N+](=O)[O-])cc2)CC(=O)N(CC23CC4CC(CC(C4)C2)C3)[C@@H]1c1ccc(CO)cc1I | 0.952 |
| C=C(/C(=C/C[C@@H](OC(C)=O)c1ccc(CO)o1)c1cc(C(=O)OC)ccc1OC)C(C)C | 0.443 |
